D1 ag = activates the human D1 dopamine receptor; P21728; HEK293 T-REx D1 cells, calcium flux, agonist mode; activation, % at 2 µM; 1% of 360,000 active; AID 504660; also: 0% is about no effect
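Agonism was scored from calcium flux recorded over 180 s (1 read/s) after pintool compound addition, following a 10-cycle baseline. Cells were inducible force-coupled HEK293 TREx D1, plated overnight at 30 C and loaded with no-wash calcium dye.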
Epigenetic derep = derepresses silenced GFP reporter in murine cells. Potency, µM (top dose mostly 53.9 µM), without a hit: top-dose GFP activation, actives largely listed as activators. 0.2% of 280,000 active. murine LDR cells, GFP reporter derepression, 30 h. AID 1865; active = well fitted activation curve with a large enough effect; inconclusive = small, poorly fitted or top-dose-only effect; also: potency is read from the fitted curve at half-maximal effect; % of control where 0% means no effect; nearly all actives have a fitted effect of over 60% in size
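Murine LDR cells bearing a silenced CMV-driven GFP reporter were exposed to compound for 30 h at 37 C. After PBS washes, GFP-positive cells (20-120 um objects) counted by laser-scanning microplate cytometry.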
D1 PAM = human D1 dopamine receptor positive modulation. P21728. HEK293 TREx D1 cells, calcium flux, dopamine EC20 potentiation. potentiation, % at 10 µM. 0.036% of 360,000 active; in the data active = potentiation above about 30%; also: 0% is about no effect
TRHR ag = activates the human TRH receptor; P34981; TRHR cells, calcium flux fluo-8, FDSS agonist mode; activation, % at 2 µM; 0.18% of 360,000 active; AID 493084; also: 0% is about no effect
Target sequence (P34981 whole entry, looked up): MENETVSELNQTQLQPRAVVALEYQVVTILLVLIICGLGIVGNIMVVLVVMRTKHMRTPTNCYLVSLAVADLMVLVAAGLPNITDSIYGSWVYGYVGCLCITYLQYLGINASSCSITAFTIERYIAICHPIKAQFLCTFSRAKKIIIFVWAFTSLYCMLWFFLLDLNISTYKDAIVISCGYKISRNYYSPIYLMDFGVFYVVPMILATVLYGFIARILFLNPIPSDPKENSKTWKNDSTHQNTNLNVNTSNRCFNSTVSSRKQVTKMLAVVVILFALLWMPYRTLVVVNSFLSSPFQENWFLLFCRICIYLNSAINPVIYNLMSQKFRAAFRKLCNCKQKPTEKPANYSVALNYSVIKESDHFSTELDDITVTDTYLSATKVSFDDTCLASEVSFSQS
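Steps: seed TRHR cells overnight; add fluo-8 no-wash Ca dye, RT 30 min–1.5 h; record 10 s baseline; pin-transfer compounds; monitor fluorescence 1 cycle/s for the agonist window. Calcium increases flag candidate agonists.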
D1 antagonist = antagonists of human D1 dopamine receptor; activity change, negative = inhibition, % at 10 µM; AID 504652; HEK293 TREx D1 cells, calcium flux, dopamine EC80; stronger effect = lower value; 3.2% of 360,000 active; in the data active = activity change below about -30%; also: % is scaled to controls: 0 for no effect and ±100 for the full control effect
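Tetracycline-induced HEK293 Trex D1 cells, force-coupled to calcium, dye-loaded; compounds added and read 180 s, then EC80 dopamine added and calcium flux tracked kinetically another 180 s.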
TRHR enhancer = allosterically enhances the human TRH receptor. P34981. TRHR cells, fluo-8 calcium fluorescence, EC20 TRH enhancement. enhancement, % at 2 µM. 0.66% of 360,000 active; in the data active = enhancement above about 30%; also: 0% is about no effect
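Enhancer read-out: after compound pinning and an initial kinetic agonist-mode read, an EC20 of TRH (10 nM final) was injected and fluo-8 calcium signal (Ex 480/Em 530) followed at 1 s/cycle for 100 cycles in TRHR-expressing cells.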
Numbers without * were called inactive; ! = not confirmed by another sample; [ ] = dose if it differs, or a comment. Sampled rows, rich in hits. Any-hit rate of the full collection: about 4.6%. Rule as the data show it, unless noted: active = activation above about 30%; inactive = the rest.

Cc1cccc(NC(=O)CCCc2ccccc2)c1 was read as D1 ag 3, D1 PAM -5, TRHR ag 0, D1 antagonist -58* and TRHR enhancer -3.
`Cc1ccc2c(COC(=O)CNC(=O)c3ccccc3)cc(=O)oc2c1` gave D1 ag 4, Epigenetic derep 1%, D1 PAM -5, TRHR ag 0, D1 antagonist -50* and TRHR enhancer 0.
`COc1cc(-c2nnc(SCC(=O)NC3CCCC3)n2C)cc(OC)c1O` gave D1 ag 2, D1 PAM -4, TRHR ag 0, D1 antagonist -41* and TRHR enhancer -2.
Screening Cc1ccc2nc(Nc3ccc(Br)cc3)nc(-c3ccccc3)c2c1 returned D1 ag 1, Epigenetic derep 0%, D1 PAM 1, TRHR ag 0, D1 antagonist -2 and TRHR enhancer 2.
`CCc1ccc(/C(C)=N/NC(=O)CNC(=O)/C=C/c2ccccc2OC)cc1` gave D1 ag 1, D1 PAM 0, TRHR ag -2, D1 antagonist 8 and TRHR enhancer 20.
COc1ccc(NC(=O)CSc2nnnn2-c2ccc(F)cc2)cc1 was read as D1 ag 1, D1 PAM 0, TRHR ag 0, D1 antagonist 0 and TRHR enhancer 0.
`COc1cccc2[nH]c3ccccc3c(=O)c12` gave D1 ag 1, D1 PAM 0, TRHR ag 0, D1 antagonist 2 and TRHR enhancer -3.
Nc1cc(N)nc(CS)n1 was read as D1 ag 3, Epigenetic derep 1%, D1 PAM 3, TRHR ag 0, D1 antagonist -54* and TRHR enhancer -2.
`Cc1ccccc1Nc1c(-c2ccco2)nc2c(C)cccn12` gave D1 ag 2, Epigenetic derep 2%, D1 PAM 1, TRHR ag 0, D1 antagonist 0 and TRHR enhancer 2.
`C=CCOC(=O)C1=C(C)NC(SCC(=O)Nc2nccs2)=C(C#N)C1c1cccs1` (centres undefined) gave D1 ag 2, Epigenetic derep -2%, D1 PAM -22, TRHR ag -1, D1 antagonist -75* and TRHR enhancer 11.
O=C(C/C=N\OCc1ccc([N+](=O)[O-])cc1)Nc1ccc(Cl)cc1 was read as D1 ag 19, Epigenetic derep -1%, D1 PAM -7, TRHR ag 0, D1 antagonist -30* and TRHR enhancer -5.
`CCOc1ccc(CN2CCC(Cc3ccccc3)CC2)cc1` gave D1 ag 6, D1 PAM -2, TRHR ag 0, D1 antagonist -31* and TRHR enhancer -3.
Screening COc1ccc(C(=O)c2sc3nc(-c4ccc(C)cc4)cc(C(F)(F)F)c3c2N)cc1 returned D1 ag 90*, Epigenetic derep 1µM*, D1 PAM -5, TRHR ag 7, D1 antagonist -4 and TRHR enhancer -5.
Cc1cc(C)nc(NC2=NCC(=O)N2c2ccc3c(c2)OCCO3)n1 was read as D1 ag -1, Epigenetic derep 1%, D1 PAM -2, TRHR ag 0, D1 antagonist -84* and TRHR enhancer 4.
Screening CCc1ccc(Nc2nnc(-n3nc(C)cc3C)c3ccccc23)cc1 returned D1 ag 1, Epigenetic derep 0%, D1 PAM -6, TRHR ag 0, D1 antagonist -21 and TRHR enhancer 0.
`CSc1ncccc1C(=O)NNC(=O)c1ccc(NS(=O)(=O)c2cccs2)cc1` gave D1 ag 0, D1 PAM 5, TRHR ag 0, D1 antagonist -45* and TRHR enhancer -6.
`Cc1ccccc1C(=O)N1CCC(C(=O)Nc2cccc(F)c2)CC1` gave D1 ag 6, Epigenetic derep inconclusive, D1 PAM 1, TRHR ag 0, D1 antagonist 19 and TRHR enhancer 2.
For Cc1cccc(CNc2cc(-c3cccnc3)ncn2)c1 the results were Epigenetic derep 6%.
CCN(Cc1ccccc1)S(=O)(=O)c1ccc(OC)cc1 was read as D1 ag 6, D1 PAM 4, TRHR ag -1, D1 antagonist -34* and TRHR enhancer 1.
CC(C)CNC(=O)c1oc2ccccc2c1COc1ccccc1 was read as D1 ag 5, Epigenetic derep 0%, D1 PAM 4, TRHR ag -1, D1 antagonist 21 and TRHR enhancer -7.
Screening CCOc1ccc(N2C(=O)/C(=C/c3cccs3)N(C)C2=S)cc1 returned D1 ag 7, Epigenetic derep -1%, D1 PAM -8, TRHR ag 1, D1 antagonist -37* and TRHR enhancer -7.
Screening COC(=O)C1=NN(C(=O)c2cccc(Br)c2)C(O)(c2ccc(Cl)cc2)C1 (centres undefined) returned D1 ag 106*, Epigenetic derep 1%, D1 PAM 1, TRHR ag 16, D1 antagonist -9 and TRHR enhancer 2.
`CN(CC(=O)NCc1ccc(F)cc1)S(=O)(=O)c1ccc2[nH]c3c(c2c1)CCCC3` gave D1 ag 1, Epigenetic derep 0%, D1 PAM -1, TRHR ag -1, D1 antagonist -10 and TRHR enhancer -2.
CCCCc1nn2c(=O)cc(COC(=O)c3ccccc3NC(=O)c3cccs3)nc2s1 was read as D1 ag -1, Epigenetic derep 11%, D1 PAM 0, TRHR ag 1, D1 antagonist 4 and TRHR enhancer 4.
Cc1ccc(CCNc2ncnc3onc(C)c23)cc1 was read as D1 ag 22, Epigenetic derep -1%, D1 PAM -8, TRHR ag -1, D1 antagonist -36* and TRHR enhancer -9.
CC(C)(C)OC(=O)N1CCC(c2c(C(=O)NCc3ccco3)cnn2-c2ccc(F)cc2)CC1 was read as D1 ag 0, Epigenetic derep 0%, D1 PAM 4, TRHR ag 0, D1 antagonist 7 and TRHR enhancer 9.
`O=C(Nc1ccc(-c2nc3ccccc3[nH]2)cc1)c1ccco1` gave D1 ag 1, Epigenetic derep 0%, D1 PAM -16, TRHR ag 0, D1 antagonist -46* and TRHR enhancer -12.

Screening data from PubChem BioAssay.
